Test results published in PubChem BioAssay AID1159580 (chemical genetic matrix, 2015).
In all, about 5,500 compounds went through this assay and about 2,000 (36%) were called active. Roughly 18% stayed inconclusive and do not appear here. Rule as the data show it: active = normalized growth mostly below about 0.91 (no sharp cut-off); inconclusive = no clear call, values can overlap the other calls; inactive = mostly above about 0.92. This is one part of the list.

Experiment: chemical genetic growth profiling, strain panel (AID 1159580);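 also: tested at 20 µM; growth read once vehicle control cultures reached saturation at 30 °C; 1 = growth at the plate median or of vehicle wells; lower values mean less growth of the strain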
Details: growth OD

Measured: normalized growth

N[C@H](Cc1ccccc1)C(=O)O
inactive: S. cerevisiae deletion strains, locus YJR043C, strain POL32, stronger effect = lower value 1.01 | S. cerevisiae deletion strains, locus YJR066W, strain TOR1, stronger effect = lower value 0.943 | S. cerevisiae deletion strains, locus YKL009W, strain mrt4, stronger effect = lower value 1.01 | S. cerevisiae deletion strains, locus YKL068W, stronger effect = lower value 1.01 | S. cerevisiae deletion strains, locus YKL085W, strain MDH1 (second series), stronger effect = lower value 1.01 | S. cerevisiae deletion strains, locus YKL085W, strain MDH1, stronger effect = lower value 1.01 | S. cerevisiae deletion strains, locus YKL160W, strain elf1, stronger effect = lower value 1.04 | S. cerevisiae deletion strains, locus YKL190W, strain CNB1, stronger effect = lower value 1.02 | S. cerevisiae deletion strains, locus YKR001C, strain vps1, stronger effect = lower value 0.997 | S. cerevisiae deletion strains, locus YKR026C, strain gcn3, stronger effect = lower value 0.988 | S. cerevisiae deletion strains, locus YKR091W, strain srl3, stronger effect = lower value 1 | S. cerevisiae deletion strains, locus YLL001W, strain dnm1, stronger effect = lower value 0.973 | S. cerevisiae deletion strains, locus YLL026W, stronger effect = lower value 0.984 | S. cerevisiae deletion strains, locus YLL041C, strain sdh2, stronger effect = lower value 1 | S. cerevisiae deletion strains, locus YLR027C, strain aat2, stronger effect = lower value 1 | S. cerevisiae deletion strains, locus YLR039C, strain RIC1, stronger effect = lower value 1.02 | S. cerevisiae deletion strains, locus YLR058C, strain SHM2, stronger effect = lower value 1.02 | S. cerevisiae deletion strains, locus YLR102C, strain apc9, stronger effect = lower value 0.995 | S. cerevisiae deletion strains, locus YLR113W, strain HOG1, stronger effect = lower value 1.05 | S. cerevisiae deletion strains, locus YLR221C, strain rsa3, stronger effect = lower value 0.975 | S. cerevisiae deletion strains, locus YLR258W, strain gsy2, stronger effect = lower value 1.03 | S. cerevisiae deletion strains, locus YLR262C, strain YPT6 (second series), stronger effect = lower value 0.987 | S. cerevisiae deletion strains, locus YLR262C, strain YPT6, stronger effect = lower value 1.04 | S. cerevisiae deletion strains, locus YLR268W, strain sec22, stronger effect = lower value 0.994 | S. cerevisiae deletion strains, locus YLR320W, strain mms22, stronger effect = lower value 0.949 | S. cerevisiae deletion strains, locus YLR330W, strain CHS5, stronger effect = lower value 1.02 | S. cerevisiae deletion strains, locus YLR342W, strain FKS1 (second series), stronger effect = lower value 1 | S. cerevisiae deletion strains, locus YLR342W, strain FKS1, stronger effect = lower value 1.02 | S. cerevisiae deletion strains, locus YLR357W, strain rsc2, stronger effect = lower value 1.01 | S. cerevisiae deletion strains, locus YLR370C, strain arc18, stronger effect = lower value 1 | S. cerevisiae deletion strains, locus YLR371W, strain rom2, stronger effect = lower value 0.982 | S. cerevisiae deletion strains, locus YLR384C, strain iki3, stronger effect = lower value 0.991 | S. cerevisiae deletion strains, locus YLR418C, strain cdc73, stronger effect = lower value 0.975 | S. cerevisiae deletion strains, locus YML016C, strain PPZ1, stronger effect = lower value 1.01 | S. cerevisiae deletion strains, locus YML032C, strain rad52, stronger effect = lower value 0.986 | S. cerevisiae deletion strains, locus YML120C, strain ndi1, stronger effect = lower value 0.987 | S. cerevisiae deletion strains, locus YML124C, strain tub3, stronger effect = lower value 0.997 | S. cerevisiae deletion strains, locus YMR058W, strain fet3, stronger effect = lower value 0.987 | S. cerevisiae deletion strains, locus YMR078C, strain ctf18, stronger effect = lower value 1 | S. cerevisiae deletion strains, locus YMR125W, strain sto1, stronger effect = lower value 1 | S. cerevisiae deletion strains, locus YMR129W, stronger effect = lower value 0.978 | S. cerevisiae deletion strains, locus YMR205C, strain PFK2, stronger effect = lower value 0.985 | S. cerevisiae deletion strains, locus YMR223W, strain ubp8, stronger effect = lower value 1.01 | S. cerevisiae deletion strains, locus YMR231W, strain pep5, stronger effect = lower value 0.984 | S. cerevisiae deletion strains, locus YMR263W, strain SAP30, stronger effect = lower value 1.01 | S. cerevisiae deletion strains, locus YMR307W, strain GAS1, stronger effect = lower value 1.01 | S. cerevisiae deletion strains, locus YNL067W, strain RPL9B, stronger effect = lower value 1.02 | S. cerevisiae deletion strains, locus YNL071W, strain lat1, stronger effect = lower value 0.983 | S. cerevisiae deletion strains, locus YNL128W, strain TEP1, stronger effect = lower value 1.02 | S. cerevisiae deletion strains, locus YNL153C, strain GIM3, stronger effect = lower value 1.03 | S. cerevisiae deletion strains, locus YNL183C, strain NPR1, stronger effect = lower value 0.988 | S. cerevisiae deletion strains, locus YNL209W, strain ssb2, stronger effect = lower value 1.02 | S. cerevisiae deletion strains, locus YNL233W, strain BNI4, stronger effect = lower value 1.01 | S. cerevisiae deletion strains, locus YNL248C, strain rpa49, stronger effect = lower value 1 | S. cerevisiae deletion strains, locus YNL250W, strain rad50, stronger effect = lower value 1 | S. cerevisiae deletion strains, locus YNL271C, strain bni1, stronger effect = lower value 1.01 | S. cerevisiae deletion strains, locus YNL298W, strain CLA4, stronger effect = lower value 1.02 | S. cerevisiae deletion strains, locus YNL307C, strain MCK1, stronger effect = lower value 0.993 | S. cerevisiae deletion strains, locus YNL322C, strain KRE1 (second series), stronger effect = lower value 1.03 | S. cerevisiae deletion strains, locus YNR049C, strain mso1, stronger effect = lower value 1 | S. cerevisiae deletion strains, locus YNR052C, strain pop2, stronger effect = lower value 1.01 | S. cerevisiae deletion strains, locus YOL006C, strain TOP1, stronger effect = lower value 1.03 | S. cerevisiae deletion strains, locus YOL012C, strain htz1 2.29 | S. cerevisiae deletion strains, locus YOL147C, strain pex11, stronger effect = lower value 1.01 | S. cerevisiae deletion strains, locus YOR001W, strain rrp6, stronger effect = lower value 0.943 | S. cerevisiae deletion strains, locus YOR061W, strain CKA2, stronger effect = lower value 1.02 | S. cerevisiae deletion strains, locus YOR069W, strain VPS5, stronger effect = lower value 1.01 | S. cerevisiae deletion strains, locus YOR070C, strain gyp1, stronger effect = lower value 0.983 | S. cerevisiae deletion strains, locus YOR080W, strain dia2, stronger effect = lower value 0.988 | S. cerevisiae deletion strains, locus YOR083W, strain WHI5, stronger effect = lower value 0.991 | S. cerevisiae deletion strains, locus YOR106W, strain vam3, stronger effect = lower value 1.03 | S. cerevisiae deletion strains, locus YOR136W, strain idh2, stronger effect = lower value 1 | S. cerevisiae deletion strains, locus YOR144C, strain elg1, stronger effect = lower value 0.999 | S. cerevisiae deletion strains, locus YOR184W, strain ser1, stronger effect = lower value 0.994 | S. cerevisiae deletion strains, locus YOR231W, strain MKK1, stronger effect = lower value 1.08 | S. cerevisiae deletion strains, locus YOR265W, strain rbl2, stronger effect = lower value 0.992 | S. cerevisiae deletion strains, locus YOR270C, strain vph1, stronger effect = lower value 0.986 | S. cerevisiae deletion strains, locus YOR290C, strain snf2, stronger effect = lower value 1.02 | S. cerevisiae deletion strains, locus YOR316C, strain cot1, stronger effect = lower value 1 | S. cerevisiae deletion strains, locus YPL051W, strain arl3, stronger effect = lower value 1.01 | S. cerevisiae deletion strains, locus YPL078C, strain atp4, stronger effect = lower value 1.03 | S. cerevisiae deletion strains, locus YPL106C, strain sse1, stronger effect = lower value 1.03 | S. cerevisiae deletion strains, locus YPL240C, strain hsp82, stronger effect = lower value 0.994 | S. cerevisiae deletion strains, locus YPL256C, strain CLN2, stronger effect = lower value 1.06 | S. cerevisiae deletion strains, locus YPR119W, strain clb2, stronger effect = lower value 0.995 | S. cerevisiae deletion strains, locus YPR141C, strain kar3, stronger effect = lower value 1 | S. cerevisiae deletion strains, locus YPR163C, strain tif3, stronger effect = lower value 1 | S. cerevisiae deletion strains, locus YPR167C, strain met16, stronger effect = lower value 1 | S. cerevisiae deletion strains, strain wtn01, stronger effect = lower value 0.996 | S. cerevisiae strains, strain wild type, stronger effect = lower value 1.01
